Measurements taken from PubChem BioAssay AID1159580 (chemical genetic matrix, 2015).
Hit rate of the full screen: of about 5,500 compounds, about 2,000 (36%) were called active. About 18% were inconclusive and are not listed. Cut-off read from the data, not from the text of the source: active = normalized growth mostly below about 0.91 (no sharp cut-off); inconclusive = no clear call, values can overlap the other calls; inactive = mostly above about 0.92. Some of the results follow.

Assay: chemical genetic growth profiling, strain panel (AID 1159580);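 note: tested at 20 µM; growth read once vehicle control cultures reached saturation at 30 °C; 1 = growth at the plate median or of vehicle wells; lower values mean less growth of the strain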
Settings: S. cerevisiae deletion strains, growth OD

Measured: normalized growth

O=C(O)C1=CCNCC1
inactive: locus YAL013W, strain DEP1, hits give low values 0.953 | locus YAL021C, strain ccr4, hits give low values 0.979 | locus YAL026C, strain drs2, hits give low values 1.02 | locus YAL030W, strain snc1, hits give low values 1.02 | locus YBL061C, strain skt5, hits give low values 1.01 | locus YBR009C, strain hhf1, hits give low values 1.03 | locus YBR023C, strain chs3, hits give low values 1.01 | locus YBR171W, strain sec66, hits give low values 1.01 | locus YBR231C, strain swc5, hits give low values 1.05 | locus YBR279W, strain paf1, hits give low values 1.01 | locus YCL011C, strain gbp2, hits give low values 1.01 | locus YCL016C, strain dcc1, hits give low values 1.02 | locus YCL061C, strain MRC1 (second series), hits give low values 0.984 | locus YCL061C, strain MRC1, hits give low values 1.02 | locus YCL069W, strain vba3, hits give low values 1.01 | locus YCR088W, strain abp1, hits give low values 1.02 | locus YDL005C, strain med2, hits give low values 1.01 | locus YDL040C, strain nat1, hits give low values 1 | locus YDR001C, strain nth1, hits give low values 1.01 | locus YDR069C, strain doa4, hits give low values 1.03 | locus YDR137W, strain rgp1, hits give low values 0.985 | locus YDR150W, strain NUM1, hits give low values 0.991 | locus YDR159W, strain sac3, hits give low values 1.02 | locus YDR195W, strain ref2 0.996 | locus YDR297W, strain sur2, hits give low values 1.01 | locus YDR334W, strain swr1, hits give low values 1.02 | locus YDR335W, strain msn5, hits give low values 1.02 | locus YDR363W, strain ESC2, hits give low values 0.979 | locus YDR392W, strain spt3, hits give low values 0.98 | locus YEL003W, strain gim4, hits give low values 1.02 | locus YEL037C, strain rad23, hits give low values 1.01 | locus YEL061C, strain CIN8 (second series), hits give low values 1.01 | locus YER002W, strain NOP16, hits give low values 0.993 | locus YER015W, strain faa2, hits give low values 1.02 | locus YER016W, strain bim1, hits give low values 1.02 | locus YER111C, strain swi4, hits give low values 1.01 | locus YER155C, strain BEM2 (second series), hits give low values 1.05 | locus YFR010W, strain ubp6, hits give low values 1.02 | locus YGL167C, strain pmr1, hits give low values 1.02 | locus YGL173C, strain kem1, hits give low values 1.01 | locus YGL227W, strain vid30, hits give low values 1.01 | locus YGL240W, strain doc1, hits give low values 1.03 | locus YGL253W, strain hxk2, hits give low values 1.01 | locus YHR013C, strain ard1, hits give low values 1.02 | locus YHR027C, strain rpn1, hits give low values 1.02 | locus YHR030C, strain SLT2, hits give low values 1.04 | locus YHR079C, strain IRE1, hits give low values 1.05 | locus YHR142W, strain chs7, hits give low values 0.988 | locus YJL092W, strain hpr5, hits give low values 1.01 | locus YJL095W, strain BCK1 (second series), hits give low values 1.02 | locus YJL095W, strain BCK1, hits give low values 1.03 | locus YJL115W, strain asf1, hits give low values 1.02 | locus YJL129C, strain trk1, hits give low values 1.01 | locus YJL154C, strain vps35, hits give low values 1.01 | locus YJL164C, strain tpk1, hits give low values 1.01 | locus YJL166W, strain qcr8, hits give low values 1.01 | locus YJL187C, strain SWE1, hits give low values 1.01 | locus YJR066W, strain TOR1, hits give low values 0.961 | locus YJR075W, strain HOC1, hits give low values 0.978 | locus YKL160W, strain elf1, hits give low values 0.99 | locus YKR026C, strain gcn3, hits give low values 1.02 | locus YKR091W, strain srl3, hits give low values 1.01 | locus YLL001W, strain dnm1, hits give low values 1.01 | locus YLL026W, hits give low values 1.01 | locus YLL041C, strain sdh2, hits give low values 1.01 | locus YLR027C, strain aat2, hits give low values 1.01 | locus YLR113W, strain HOG1, hits give low values 1.06 | locus YLR221C, strain rsa3, hits give low values 1.02 | locus YLR258W, strain gsy2, hits give low values 1.04 | locus YLR262C, strain YPT6 (second series), hits give low values 1.01 | locus YLR320W, strain mms22, hits give low values 1.03 | locus YLR342W, strain FKS1, hits give low values 1.03 | locus YLR357W, strain rsc2, hits give low values 1.03 | locus YLR370C, strain arc18, hits give low values 1.02 | locus YLR384C, strain iki3, hits give low values 1.01 | locus YML120C, strain ndi1, hits give low values 1.01 | locus YMR058W, strain fet3, hits give low values 1.02 | locus YMR125W, strain sto1, hits give low values 1.02 | locus YMR129W, hits give low values 1.01 | locus YMR205C, strain PFK2, hits give low values 1.03 | locus YMR231W, strain pep5, hits give low values 1.01 | locus YNL071W, strain lat1, hits give low values 1.02 | locus YNL128W, strain TEP1, hits give low values 0.982 | locus YNL153C, strain GIM3, hits give low values 0.965 | locus YNL175C, strain NOP13, hits give low values 0.994 | locus YNL183C, strain NPR1, hits give low values 0.958 | locus YNL209W, strain ssb2, hits give low values 1.01 | locus YNL224C, strain SQS1, hits give low values 0.982 | locus YNL248C, strain rpa49, hits give low values 0.98 | locus YNL322C, strain KRE1 (second series), hits give low values 1.01 | locus YNL322C, strain KRE1, hits give low values 0.991 | locus YNR049C, strain mso1, hits give low values 1.02 | locus YOR001W, strain rrp6, hits give low values 1 | locus YOR070C, strain gyp1, hits give low values 1.02 | locus YOR080W, strain dia2, hits give low values 1.03 | locus YOR083W, strain WHI5, hits give low values 0.982 | locus YOR106W, strain vam3, hits give low values 0.986 | locus YOR231W, strain MKK1, hits give low values 1.04 | locus YOR265W, strain rbl2, hits give low values 1.01 | locus YOR270C, strain vph1, hits give low values 1.02 | locus YOR290C, strain snf2, hits give low values 1.01 | locus YPL051W, strain arl3, hits give low values 1.01 | locus YPL055C, strain LGE1, hits give low values 0.974 | locus YPL078C, strain atp4, hits give low values 0.991 | locus YPL106C, strain sse1, hits give low values 1.02 | locus YPL240C, strain hsp82, hits give low values 1 | locus YPL256C, strain CLN2, hits give low values 1.05
